Data taken from PubChem BioAssay.
A number with no mark means an inactive call. Activity calls are given as the source filed them.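 How the source made its calls: active means GFP response above 150% of the DMSO level; inconclusive means fewer than 70 events counted for a yeast strain; inactive means the rest.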

Experiment: yeast AGP1-GFP fluorescence change, single-dose – cell-based, flow cytometry, S. cerevisiae, cherry picks, confirmation (AID 2273);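 further: median GFP channel fluorescence over the whole cell population gate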
Conditions: S. cerevisiae AGP1-GFP strain, 3 h, at 10 µM

Compound	GFP response, % of DMSO [%]
Cc1ccsc1/C=N/Nc1ncc(Cl)cc1Cl	83.7
O=C(Nc1ccc(S(=O)(=O)N2CCOCC2)cc1)c1ccc([N+](=O)[O-])cc1Cl	91.7
Cc1ccc(-c2nc(NC(=O)c3nn(C)cc3[N+](=O)[O-])sc2C)cc1C	95.4
CC(C)c1nnc(SCC(=O)N2CCc3ccccc32)n1C	97.6
O=S(=O)(c1ccc(-c2ccccc2)cc1)N1CCOCC1	99.5
Cc1cc(O)c(C(=O)/C=C/c2cccc([N+](=O)[O-])c2)c(=O)o1	107
COc1ccccc1N=Nc1ccc(O)c2ncccc12	115
N=c1ccn(CC(=O)c2ccc(-c3ccccc3)cc2)cc1	92.1

Experiment: TOR pathway CIT2 reporter hit retest – S. cerevisiae, GFP fusion, cherry picks, mother/daughter gates, confirmation (AID 2274)
Conditions: S. cerevisiae CIT2-GFP strain, flow cytometry, 3 h; at 10 µM; stronger effect = higher value

Compound	GFP response, % of DMSO
COc1ccc(COC(=O)c2n[nH]c3ccccc23)cc1F	106%
CCCc1cc(N2CCN(c3ccccn3)CC2)n2nc(C)c(-c3ccccc3)c2n1	153% (active)
O=C1c2ccccc2C2=Nc3ccccc3SC(c3cccc(F)c3)C12 (stereo not drawn)	117%
CCOC(=O)COc1c(Cl)cc(/C=C2\N=C(C)OC2=O)cc1OC	103%
Cc1nn2c(N3CCN(C(=O)c4ccco4)CC3)cc(C(C)(C)C)nc2c1-c1ccccc1	95.5%
Cc1ccc(S(=O)(=O)N(CC(=O)NCc2ccncc2)Cc2ccccc2F)cc1	103%
Cc1ccc(N2C(=O)C3C4C=CC(CNC(=S)Nc5ccc(F)cc5)(O4)C3C2=O)cc1 (stereo not drawn)	110%
COc1ccc(CC(=O)Oc2ccccc2C)cc1	96.4%
Cc1cc(C=C2C(=O)c3ccccc3C2=O)c(C)n1-c1cccc(C(=O)O)c1	112%
CC(C)c1ccc2c(c1)C1(NN=C(c3ccccc3)S1)C(=O)N2 (stereo not drawn)	91.3%
O=C(N/N=C\c1ccc(F)cc1)c1cc(OCC(F)(F)F)ccc1OCC(F)(F)F	105%
Cc1cc(NCCCN2CCOCC2)n2ncc(-c3ccccc3)c2n1	95.2%
COc1cc(NC(C)=O)ccc1NC(=O)c1cc2ccccc2o1	100%
COc1ccc(CCN2C(=O)c3cccc4cccc(c34)C2=O)cc1OC	100%
CN(O)/C=c1/ccc2c(n1)C(=O)C=CC=2	167% (active)
C/C(=N\NC(=O)c1ccc(Cl)c(Cl)c1)c1cccc(NC(=O)C(C)C)c1	99.3%
Cc1ccc(-c2ccc(/C=N/NC(N)=S)o2)cc1	97.8%
CC(C)(C)c1ccc(C(=O)N/N=C/c2cccc(Cl)c2)cc1	91.7%

Compound	GFP response, % of DMSO
Cc1ccc(S(=O)(=O)Nc2cc(Cl)c(O)c3ncccc23)cc1	97.8%
CC1CCc2c(C(=O)NCc3cccnc3)csc2C1 (stereo not drawn)	87.2%
CCNc1nc(-c2ccc(Cl)cc2)cs1	104%
O=C(CSc1nc2ccsc2c(=O)n1CC1CCC(C(=O)O)CC1)c1ccc(F)cc1 (stereo not drawn)	92.6%
CC(=O)Oc1ccc(N2C(=O)C3C4C=CC(CO)(O4)C3C2=O)cc1 (stereo not drawn)	109%
Oc1c(C(Nc2cccc(C(F)(F)F)c2)c2ccncc2)ccc2cccnc12 (stereo not drawn)	99.3%
COc1cc(C2CC(c3cccnc3)=NN2c2ccc(F)cc2)cc(OC)c1OC (stereo not drawn)	98.6%
COc1ccc(C(=O)C2CCCN(C(=O)c3cccs3)C2)cc1F (stereo not drawn)	100%
COC(=O)c1ccc(Cn2cc(/C=C\[N+](=O)[O-])c3ccccc32)o1	96.4%
CC(C)(C)NC(=O)CN(C(=O)CCC(=O)Nc1nccs1)c1ccc(F)cc1	102%
COc1ccccc1CNC(=O)CS(=O)Cc1nc(-c2ccc(OC)c(OC)c2)oc1C (stereo not drawn)	104%
O=C(COC(=O)C1CCN(c2ccc(C(F)(F)F)cn2)CC1)Nc1cccc(F)c1	104%
COc1ccc(CCNc2nc(-c3sc(C)nc3C)cs2)cc1OC	101%
O=C(Nc1c2c(nn1-c1ccccc1)CS(=O)C2)c1ccco1 (stereo not drawn)	97.2%
Cc1ccsc1/C=N/Nc1ncc(Cl)cc1Cl	100%
O=C(Nc1ccc(S(=O)(=O)N2CCOCC2)cc1)c1ccc([N+](=O)[O-])cc1Cl	101%
Cc1ccc(-c2nc(NC(=O)c3nn(C)cc3[N+](=O)[O-])sc2C)cc1C	93.5%
